Source: PubChem BioAssay AID2278 (National Center for Advancing Translational Sciences (NCATS), 2010)
Inconclusive results are not listed. The source made the active and inactive calls. Calls come from the whole dose curve; as a rule, active = well fitted curve in the direction sought with a large enough effect; inconclusive = small, poorly fitted or top-dose-only effect, or another doubt; inactive = no such curve, though single readings can be large or run the other way.

Target: Group 10 secretory phospholipase A2 (Mus musculus) (UniProt Q9QXX3)
Assay: Secondary Assay for Inhibitors of Ubiquitin-specific Protease USP2a: PLA2 Counterscreen
Conditions: purified murine PLA2, NBD C6-HPC fluorescence; series mostly up to 57.5 µM
From the text: NIH Molecular Libraries Screening Centers Network [MLSCN] NIH Chemical Genomics Center [NCGC] MLSCN Grant: XO1-MH079852-01 PI Name: Nicholson, Ben. Progenra Inc, Malvern, PA NCGC Assay Overview: Homeostasis of cellular proteins is maintained through a combination of synthesis and degradation. The pathway that accounts for the majority of protein degradation is the ubiquitin-proteasomal pathway. Ubiquitin (Ub) is highly conserved in all cells and the generation of a multi-Ub chain typically targets proteins for degradation by the proteasome. However, ubiquitination is highly reversible and dynamic. Deubiquitination, the reverse process, is catalyzed through the action of enzymes referred to as isopeptidases or deubiquitinating enzymes (DUBs). […]
NCGC Assay Protocol Summary: The assay buffer, prepared fresh at the day of the assay, contains 20mM Tris-HCl pH 8.0, 2mM CaCl2, 2mM beta-mercaptoethanol, 0.1% DMSO. […] Plates were read immediately on an Envision (Perkin Elmer) plate reader using wavelengths of Ex 460nm /Em 535nm. Then, the assay plates were incubated for 2.5 hours and read again on the Envision using the same settings. […] Concentration-response curves were fitted to the normalized data and the concentration-response curves were then classified based on curve quality (r2), response magnitude and degree of measured activity. The time zero reading was used to flag fluorescence artifacts. […]

Chain of Group 10 secretory phospholipase A2 (Mus musculus) (Q9QXX3 whole entry, looked up): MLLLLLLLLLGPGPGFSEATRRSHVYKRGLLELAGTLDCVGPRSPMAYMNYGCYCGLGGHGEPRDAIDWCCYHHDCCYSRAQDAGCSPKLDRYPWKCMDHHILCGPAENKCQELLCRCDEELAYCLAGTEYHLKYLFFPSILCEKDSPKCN

Row | SMILES | outcome
1 | CC1=NCCc2c1[nH]c1cc(O)ccc21 | inactive
2 | Cc1ccc2scc(N3CCN(C)CC3)c(=O)c2c1 | inactive
